Assay outcomes: PubChem BioAssay, several laboratories
Hits are enriched below; roughly 4.5% of the tested compounds scored in any of these assays.
aSyn 5UTR inh – MLPCN primary screen, SNCA 5' untranslated region. inhibition, % (tested at 7.5 µM). alpha-synuclein 5'UTR reporter, inhibitor activity. AID 1813. hit rate 0.82% among 300,000; in the data active means inhibition above about 60%;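 further: H4 neuroglioblastoma cells stably carrying SNCA 5'UTR luciferase fusion; 0% = DMSO wells and 100% = positive control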
Gli-Sufu antag – antagonists of Gli-Sufu signaling. inhibition, % at 5 µM. hit rate 0.74% among 340,000. AID 588413. Sufu-KO-LIGHT fibroblasts, Gli luciferase reporter luminescence;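 active means inhibition above about 55%, limit read from the data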;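 further: 0% = DMSO-treated cells and 100% = wells with medium but no cells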
697 NFkB inh – lowers PMA/ionomycin-induced NF-kB signal in 697 B cells; 697 B-cell NF-kB luciferase reporter, 16 h; inhibition, % at 4 µM; hit rate 0.33% among 330,000; AID 435022; in the data active means inhibition above about 35%
Mdm2 MdmX PPI – human Mdm2/MdmX binding inhibition | inhibition, % at 8 µM | SaOS-2 split-luciferase Mdm2/MdmX complementation, luminescence | hit rate 3% among 330,000;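 active means inhibition of at least 50% at 8 µM in the primary screen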
Target sequence (O15151 whole entry, looked up): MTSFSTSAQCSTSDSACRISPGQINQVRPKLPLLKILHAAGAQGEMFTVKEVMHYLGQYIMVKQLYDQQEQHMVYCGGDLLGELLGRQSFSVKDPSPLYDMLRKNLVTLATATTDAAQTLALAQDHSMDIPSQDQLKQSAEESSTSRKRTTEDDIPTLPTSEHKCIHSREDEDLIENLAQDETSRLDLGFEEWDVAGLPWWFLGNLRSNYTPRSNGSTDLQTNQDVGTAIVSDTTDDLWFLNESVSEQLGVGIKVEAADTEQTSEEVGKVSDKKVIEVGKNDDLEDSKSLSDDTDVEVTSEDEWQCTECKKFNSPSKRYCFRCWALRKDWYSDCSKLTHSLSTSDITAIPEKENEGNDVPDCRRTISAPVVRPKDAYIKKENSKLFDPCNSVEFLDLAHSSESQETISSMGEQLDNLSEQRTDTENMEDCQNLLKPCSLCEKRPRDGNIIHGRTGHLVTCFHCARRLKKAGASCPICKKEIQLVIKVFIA
Target sequence (Q00987 whole entry, looked up): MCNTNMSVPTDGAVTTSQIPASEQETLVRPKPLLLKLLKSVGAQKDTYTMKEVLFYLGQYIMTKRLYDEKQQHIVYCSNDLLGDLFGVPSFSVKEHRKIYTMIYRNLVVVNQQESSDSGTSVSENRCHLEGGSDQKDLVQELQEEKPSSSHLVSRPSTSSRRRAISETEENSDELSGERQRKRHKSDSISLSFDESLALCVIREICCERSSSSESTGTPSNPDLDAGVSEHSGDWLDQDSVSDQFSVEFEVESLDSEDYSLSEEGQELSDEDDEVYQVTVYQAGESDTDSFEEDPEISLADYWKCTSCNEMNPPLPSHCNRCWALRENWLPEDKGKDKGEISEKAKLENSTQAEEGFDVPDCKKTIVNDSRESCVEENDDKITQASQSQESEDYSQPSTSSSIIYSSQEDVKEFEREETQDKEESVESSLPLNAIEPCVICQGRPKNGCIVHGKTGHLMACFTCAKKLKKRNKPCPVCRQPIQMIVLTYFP
CSC inhib – cancer stem cell inhibition; cancer stem cell-like cells viability, luminescence; inhibition, % at 7.5 µM; AID 2717; hit rate 1.1% among 300,000; in the data active means inhibition above about 75%; tested in HMLE shEcad cells
Jurkat NFkB inh – inhibitors of the PMA/ionomycin-induced NF-kB reporter in Jurkat cells; AID 435003; hit rate 0.53% among 330,000; PMA/ionomycin-induced NF-kB luciferase reporter, luminescence; inhibition, % at 4 µM; in the data active means inhibition above about 50%
Jurkat NFkB conf – lowers PMA/ionomycin-induced NF-kB signal in Jurkat cells; hit rate 27% among 2,700; inhibition, % at 4 µM; AID 435020; Jurkat NF-kB luciferase, 16 h; shares compounds with Jurkat NFkB inh;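 active means inhibition reaching about 45% at 4 µM in either replicate, limit read from the data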;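 further: plate controls were PMA/ionomycin stimulated DMSO wells for no effect and unstimulated DMSO wells for full effect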
697 NFkB conf – inhibitors of the PMA/ionomycin-induced NF-kB reporter in 697 B cells, retest | shares compounds with 697 NFkB inh | 697 B-cell NF-kB luciferase, 16 h | inhibition, % at 4 µM | hit rate 35% among 2,000 | AID 449746; in the data active means inhibition mostly above about 28%, no sharp cut-off; inactive means mostly below about 22%
An asterisk follows results filed as active; i = inactive; nt = not tested or not shown.

SMILES	aSyn 5UTR inh	Gli-Sufu antag	697 NFkB inh	Mdm2 MdmX PPI	CSC inhib	Jurkat NFkB inh	Jurkat NFkB conf	697 NFkB conf
COc1cccc(C(C(=O)NC(C)(C)C)N(Cc2ccc(F)cc2)C(=O)CCC(=O)Nc2cc(C)on2)c1OC (stereo not drawn)	-29	-29	4	23	1	-13	nt	nt
CCOc1ccc(-n2c(SCC(=O)Nc3ccc(C(=O)O)cc3)nc3ccccc3c2=O)cc1	14	6	-5	-21	-7	-31	nt	nt
NC(=O)C1CCN(C(=O)CCSCc2ccccc2)CC1	-13	-6	-13	6	-6	1	nt	nt
CC1CCN(S(=O)(=O)c2ccc(S(=O)(=O)N3CCCC3)cc2)CC1	8	9	12	37	-15	1	nt	nt
O=C(CSc1ncn[nH]1)Nc1ccc(S(=O)(=O)N2CCCC2)cc1	-12	-9	8	12	11	2	nt	nt
COc1ccc(/C=N/NC(=O)c2ccn[nH]2)cc1COc1ccc([N+](=O)[O-])c(C)c1	19	-3	7	24	12	44	nt	nt
COc1ccc(C(C[N+](=O)[O-])c2c(C)cc3ccccn23)cc1 (stereo not drawn)	11	13	0	34	-1	2	nt	nt
O=C(c1cccc(OCc2ccccc2)c1)N1CCOCC1	-5	-7	11	19	-12	-9	nt	nt
O=c1c2ccccc2oc2cc(NCCCN3CCOCC3)ccc12	-127	-32	-219	-107	23	-184	-53	nt
c1ccc2sc(NN=C3CCCCCC3)nc2c1	5	-51	-388	-59	20	-156	-92	-319
CCOC(=O)c1sc(Nc2ccc(F)cc2)nc1C	-27	-31	-10	-6	2	-10	nt	nt
Cc1ccccc1NCC(=O)N/N=C\c1ccc2c(c1)OCO2	-20	23	-1	10	4	-11	nt	nt
CCOC(=O)C1CCN(C(=O)c2ccc3c(c2)NC(=O)/C(=C\c2cccc(C)c2)S3)CC1	-14	17	-5	5	16	13	nt	nt
O=C(CSCc1ccccc1)NNC(=S)Nc1cccc(Cl)c1Cl	21	4	8	-8	22	-23	nt	nt
O=C(c1ccc2c(Cl)c3c(nc2c1)CCCC3)N1CCN(c2ccc(F)cc2)CC1	-30	38	9	42	nt	2	nt	nt
Cc1cc(-c2cc(C(=O)NCc3ccccc3)on2)nc(S(C)(=O)=O)n1	-23	18	51*	24	14	52*	34	42*
Cc1c(NC(=O)c2cc(S(=O)(=O)N3CCCCC3)ccc2Cl)c(=O)n(-c2ccccc2)n1C	nt	7	0	8	-7	-2	nt	nt
Cc1cc(Cl)c(S(=O)(=O)N2CCCCCC2)cc1OCC(=O)NC1CCCCC1	26	48	75*	32	14	65*	71*	69*
Cc1nn2c(nc(N3CCOCC3)c3ccccc32)c1C=C(C#N)C#N	18	-1	-5	-11	-4	-9	nt	nt
CN1CCN(c2ccccc2NC(=O)c2cccc([N+](=O)[O-])c2)CC1	0	4	4	2	nt	0	nt	nt
Cc1cc(C)cc(NC(=O)CN2CCC(NC(=O)c3cccc(F)c3)CC2)c1	46	13	19	19	0	0	nt	nt
CCc1ccccc1NC(=O)CNC(=O)c1ccc(-n2cncn2)c([N+](=O)[O-])c1	-11	-7	7	16	-7	-3	nt	nt
CN1CCN(c2ncnc3c2[nH]c2ccc(F)cc23)CC1	-7	-4	27	20	-4	33	nt	nt
CN1CCCC1CCNc1ccc2c(=O)c3ccccc3oc2c1 (stereo not drawn)	-130	-16	-161	-58	52	-218	-38	nt
Cc1ccc(C(=O)Nc2ccc3c(c2)nc2n3CCSC2)cc1	-67	-112	-111	-105	-3	-171	-71	nt
SMILES	aSyn 5UTR inh	Gli-Sufu antag	697 NFkB inh	Mdm2 MdmX PPI	CSC inhib	Jurkat NFkB inh	Jurkat NFkB conf	697 NFkB conf
C/C(=C\CNc1ncnc2nc[nH]c12)CO	-10	-9	23	45	6	18	nt	nt
O=C(COC(=O)C1CCN(/C=C/C(=O)C(F)(F)F)CC1)Nc1cccc(F)c1	21	0	21	-46	nt	23	nt	nt
CC1(C)CC(=O)C2=C(C1)N1C(=C(C#N)C2c2ccccc2Cl)N=C(N)c2ccccc21 (stereo not drawn)	1	-5	20	43	1	7	nt	nt
CCOC(=O)C1CC2=C(CC(C)(C)CC2=O)N(CCOC)C1=O (stereo not drawn)	nt	-2	nt	nt	nt	nt	nt	nt
CC(NCc1cc(Br)ccc1OCC(=O)NCc1ccccc1)c1ccccc1 (stereo not drawn)	22	40	-8	37	nt	2	nt	nt
O=C1c2cc(Br)ccc2OC2C=CC=CC12 (stereo not drawn)	nt	-21	-9	-25	nt	nt	nt	nt
Clc1ccc(OCCN2CCN(c3ncnc4sccc34)CC2)cc1	-4	81*	100*	17	19	67*	76*	96*
CCCCCn1ccc(=N)cc1	19	24	23	12	6	24	nt	nt
CC1(C)CC(N2CCOCC2)=CC(=[N+]2CCOCC2)C1	-9	-7	-2	6	-2	-14	nt	nt
O=C(c1cccs1)c1ccc(-c2cccs2)s1	15	0	-381	-177	6	-191	-100	-283
O=C(CN1CCOCC1)OCCCC1CCCCC1	0	-5	-1	-10	-13	6	nt	nt
Cc1cccc(Nc2c([N+](=O)[O-])cc(C(=O)N3CC(=O)Nc4ccccc43)cc2[N+](=O)[O-])c1	0	9	-8	6	-16	16	nt	nt
COc1ccc(Oc2nc(SC)nc3ccccc23)cc1	22	1	-18	26	-1	-9	nt	nt
O=C(Nc1ccccc1)C1Cc2ccccc2CN1C(=O)c1ccco1 (stereo not drawn)	-114	-20	-226	-52	nt	-150	-106	nt
Cc1cc(NC(=S)N(CCN2CCCCC2)Cc2ccco2)ccc1Cl	-12	17	14	35	nt	11	nt	nt
COc1ccccc1CC(=O)N1CCN(C(=O)c2ccco2)CC1	10	2	22	0	-1	22	nt	nt
CN(C)S(=O)(=O)n1cnc(C(CCO)c2ncn(S(=O)(=O)N(C)C)c2CCCO)c1 (stereo not drawn)	nt	-5	13	-5	2	-1	nt	nt
COc1cc([N+](=O)[O-])ccc1N/C=C/C(=O)c1cccs1	21	-67	-267	31	25	-188	-72	-169
O=C(Nc1ccccc1)Nc1ncc([N+](=O)[O-])s1	-49	-110	-260	-26	nt	-80	nt	-351
CC1=C(C)/C(=N/OC(=O)c2cccc([N+](=O)[O-])c2)C=CC1=O	-13	8	-8	45	19	11	nt	nt
COc1ccc(C2C(C#N)=C(N)OC(C(C)(C)C)=C2C#N)cc1OC (stereo not drawn)	8	4	24	12	-3	2	nt	nt
O=C(COC(=O)c1ccc[nH]c1=O)Nc1ccc(N2CCCCC2)cc1	nt	54	79*	-40	0	51*	70*	80*
CC(=O)NC(Cc1ccccc1F)C(=O)NC1CCN(C(=O)Nc2ccc(C)cc2)CC1 (stereo not drawn)	-1	-25	9	8	9	4	nt	nt
CNC(=O)CSc1nc2[nH]ncc2c(=O)[nH]1	-1	22	2	27	-8	-7	nt	nt
